# Screens: PubChem, several laboratories
# Rows were chosen to be rich in hits. Some 5.2% of all compounds tested hit in one or more screens of this group.
# PostGolgi ctrl: inhibits growth of the yeast control strain. AID 738. inhibition, % at 10 µM. efflux-deficient yeast background strain, growth absorbance A615, 16 h. 98,000 compounds, 5% hits
# EphB4 antag: EphB4-ephrin-B2 interaction antagonism | P54760 | 97,000 compounds, 0.15% hits | AID 720 | inhibition, % at 7 µM | EphB4 LBD / TNYL-RAW-Alexa532 peptide, fluorescence polarization;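 active means inhibition above the screen-wide mean inhibition plus 3 SD, cut at about 15% in these data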;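 further: 0% = DMSO wells and 100% = excess unlabeled TNYL-RAW peptide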
# Target sequence (P54760 whole entry, looked up, the tested form may be a part): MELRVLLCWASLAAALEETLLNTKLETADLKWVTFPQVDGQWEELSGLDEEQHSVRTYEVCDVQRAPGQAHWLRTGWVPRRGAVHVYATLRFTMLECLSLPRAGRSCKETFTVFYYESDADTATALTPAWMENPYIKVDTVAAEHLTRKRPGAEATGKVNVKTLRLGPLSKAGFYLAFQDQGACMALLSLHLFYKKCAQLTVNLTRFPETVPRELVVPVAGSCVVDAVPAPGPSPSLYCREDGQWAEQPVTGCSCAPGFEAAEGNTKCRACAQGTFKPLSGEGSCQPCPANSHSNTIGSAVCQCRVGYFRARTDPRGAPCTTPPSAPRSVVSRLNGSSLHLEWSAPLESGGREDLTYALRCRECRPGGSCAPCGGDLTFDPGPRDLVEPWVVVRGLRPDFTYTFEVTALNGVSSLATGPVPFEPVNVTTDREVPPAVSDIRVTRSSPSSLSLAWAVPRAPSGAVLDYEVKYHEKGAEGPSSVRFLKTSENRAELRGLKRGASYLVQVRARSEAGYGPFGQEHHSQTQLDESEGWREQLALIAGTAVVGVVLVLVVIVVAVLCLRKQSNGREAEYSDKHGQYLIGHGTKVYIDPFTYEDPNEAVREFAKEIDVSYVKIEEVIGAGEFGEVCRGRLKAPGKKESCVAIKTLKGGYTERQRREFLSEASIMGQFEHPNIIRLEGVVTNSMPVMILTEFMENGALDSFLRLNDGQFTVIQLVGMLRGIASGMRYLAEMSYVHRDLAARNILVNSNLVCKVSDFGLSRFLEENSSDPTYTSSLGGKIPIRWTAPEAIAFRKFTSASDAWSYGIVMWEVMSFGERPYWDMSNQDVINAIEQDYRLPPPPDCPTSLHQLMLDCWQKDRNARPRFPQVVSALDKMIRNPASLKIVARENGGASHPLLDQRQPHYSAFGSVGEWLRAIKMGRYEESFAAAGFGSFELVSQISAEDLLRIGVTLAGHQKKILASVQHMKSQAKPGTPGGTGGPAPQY
# PostGolgi yeast: growth inhibition of a yeast mutant, post-Golgi transport screen; post-Golgi transport phenotypic cell assay; inhibition, % at 10 µM; 98,000 compounds, 0.9% hits; AID 739;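 further: yeast cells grown in 1536-well plates; yeast grown about 18 h at 30C before absorbance read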
# Candida biofilm: kills Candida albicans biofilms | inhibition, % at 6 µM | AID 834 | 85,000 compounds, 0.14% hits | C. albicans biofilm + clotrimazole, Alamar Blue;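 active means inhibition above 20%; inactive means inhibition below 20%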;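 further: preformed 24 hr biofilms exposed to compound for 48 hr; 0% = biofilm without compound and 100% = blank killed by clotrimazole plus chlorhexidine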
# * = called active by the depositor; . = no result given. Unless noted, no stated cut-off is given here; in the data, active means inhibition above about 30%; inactive means the rest.
SMILES,PostGolgi ctrl,EphB4 antag,PostGolgi yeast,Candida biofilm
Cc1ccc2ccc(C(Nc3ccccn3)c3ccccc3)c(O)c2n1 (stereo not drawn),8.3,2.3,-9.3,4.4
NC1=NS(=O)(=O)NC1c1cccc(Cl)c1 (stereo not drawn),1.1,-4.8,-2.4,3.6
COc1ccc(S(=O)(=O)N2CCN(c3c(C)cccc3C)CC2)cc1OC,30.6*,-5.2,11.2,11.3
CN1CCC(N(C)C(=O)CCc2nc3ccccc3c(=O)[nH]2)CC1,5.8,1.4,-36.9,-5.2
CC(=O)N1N=C(c2ccc3nccnc3c2)CC1c1ccccc1 (stereo not drawn),27.0,3.7,5.0,.
CN(CC(=O)Nc1ccc(C#N)cc1)Cc1ccc(Cl)c(Cl)c1,33.5*,-1.7,4.2,5.8
Cc1cc(=O)n2[nH]cc(C(=O)O)c2n1,.,-7.1,.,3.5
CCCCOc1ccc(N2C(=O)CC(NCCc3ccc(S(N)(=O)=O)cc3)C2=O)cc1 (stereo not drawn),5.6,-0.2,4.7,1.8
CCOc1ccc(N/N=C(/C#N)C(N)=O)cc1,89.6*,-11.0,104.2*,.
COc1ccccc1NC(=O)N(Cc1ccco1)Cc1cc2ccc(C)c(C)c2[nH]c1=O,41.1*,-12.1,10.7,5.6
O=C(CN1CCN(Cc2ccccc2)CC1)NC(=O)NCc1ccco1,15.0,1.4,-3.5,6.2
Oc1ccccc1-c1nc(N2CCN(Cc3ccccc3)CC2)c2ccccc2n1,42.0*,1.1,-5.2,0.2
Cc1ccc(S(=O)(=O)N2CCCN(S(=O)(=O)c3ccc4ccccc4c3)CC2)cc1,.,-0.9,.,12.0
Cc1cc(=O)n2nc(N3CCC(C(=O)NCCC4=CCCCC4)CC3)sc2n1,.,.,.,4.5
COc1ccc(N(CC(=O)N2CCc3ccccc3C2)S(=O)(=O)c2c(C)nn(C)c2C)cc1,-6.7,-0.4,9.8,-0.4
O=[N+]([O-])c1ccc(/C=N/Nc2nc(-c3ccccc3)c3cc(Br)ccc3n2)o1,64.2*,8.4,8.9,.
COc1ccc(Cn2nnnc2C(c2cc3cc(C)ccc3[nH]c2=O)N2CCOCC2)cc1 (stereo not drawn),44.0*,-1.9,13.4,0.7
Cc1ccc(NC(=O)CC2S/C(=N/c3nccs3)N(C)C2=O)c(C)c1 (stereo not drawn),31.6*,-3.8,2.4,-5.7
Cc1cccc(N2CCN(C(=O)Cc3ccc(Br)cc3)CC2)c1C,46.3*,0.1,17.5,2.6
CNC(=S)NC1CC2CCCC(C1)N2Cc1ccco1 (stereo not drawn),12.1,0.0,-4.9,.
COc1ccc(Cc2nc(C(=O)Nc3ccc(OC)cc3)cs2)cc1,11.2,4.9,-10.7,-3.3
CCCCOc1ccc(S(=O)(=O)Nc2cc(OC)ccc2OC)cc1,51.3*,5.2,2.4,.
c1ccc(Cc2ccc(OCCn3cncn3)cc2)cc1,5.3,-4.7,5.5,3.1
Cc1ccc(CNC(=O)CSCC(=O)O)cc1,41.4*,4.7,3.8,3.6
Cc1ccc(C)c(-n2nnnc2SCC(=O)NCCC2=CCCCC2)c1,38.6*,0.7,-1.4,5.6
SMILES,PostGolgi ctrl,EphB4 antag,PostGolgi yeast,Candida biofilm
Cc1ccc(C)c2[nH]c(=O)c(CN(Cc3ccco3)C(=O)Nc3ccccc3)cc12,41.8*,-15.1,-6.0,2.8
CCC(C)N1C(=O)c2ccccc2C1C(=O)NC1CCCCCC1 (stereo not drawn),31.1*,-2.5,-7.0,7.3
Brc1ccc(CSc2nnc(-c3ccccn3)n2Cc2ccco2)cc1,32.6*,-5.2,2.9,6.2
O=C(O)c1ccc(S(=O)(=O)Cc2ccccc2)cc1,10.8,0.2,4.0,5.5
CCn1c(SCC(=O)Nc2nc3ccc(C)cc3s2)nc2c(c1=O)SC(C)C2 (stereo not drawn),84.2*,0.2,13.0,4.0
c1ccc2c(N3CCCCCC3)nc(-c3ccncc3)nc2c1,67.8*,1.4,26.8,0.0
Cc1ccc(C2C(C#N)=C(N)Oc3c2sc2ccccc32)o1 (stereo not drawn),6.7,-11.2,-4.5,9.3
Cc1ccc(S(=O)(=O)Cc2ccc(C(=O)OCc3ccccc3)cc2)cc1,35.3*,0.0,-4.0,2.6
CCCOc1ccc2c3c(c(=O)oc2c1OCCC)CCCC3,55.8*,-7.6,-4.7,3.5
OC(CNCc1ccco1)Cn1c2ccc(Br)cc2c2cc(Br)ccc21 (stereo not drawn),99.2*,3.8,105.7*,.
NC(=O)C1CCN(C(=O)c2ccco2)CC1,.,5.7,.,2.3
CC(C)(C)c1ccc(-c2noc(CCC(=O)NCC3CCCO3)n2)cc1 (stereo not drawn),23.2,0.1,-0.5,-0.8
C=CCn1c(SCC(=O)Nc2c(C)n(C)n(-c3ccccc3)c2=O)nc2sc(C)c(-c3ccccc3)c2c1=O,14.0,4.1,1.6,6.4
COC(=O)c1ccc(NC(=O)Cn2nc(SC)n(N)c2=S)cc1,1.8,.,-1.6,26.7*
Cn1c(NCc2cccc(Br)c2)nc2ccccc21,12.2,0.1,4.5,3.5
Cc1cc(-c2nc3c4c5c(sc4[nH]c(=O)n3n2)CCC5)c(C)o1,31.3*,3.8,0.2,3.5
c1cncc(-c2nc(N3CCCCCC3)c3ccccc3n2)c1,66.2*,2.2,-9.5,0.4
O=C(c1ccccc1Nc1ccc(SC(F)F)cc1)N1CCCCCC1,25.4,4.8,4.3,4.5
CCCCCC(/C=N/Nc1ccc(S(=O)(=O)N2CCOCC2)cc1[N+](=O)[O-])=C\c1ccccc1,3.4,-1.7,-6.1,.
Cc1ccsc1C(=O)N(c1nc2ccccc2s1)c1c(C)cccc1C,18.4,0.5,12.9,0.1
CCCCc1ccc(NS(=O)(=O)c2cccs2)cc1,37.3*,6.2,-4.5,0.9
FC(F)(F)c1nc(-c2cccs2)ncc1-c1nnnn1-c1ccc(Cl)cc1,53.1*,3.0,21.2,.
Cc1ccc(S(=O)(=O)NC(CN2CCOCC2)=NCCNS(=O)(=O)c2ccccc2)cc1,-3.6,5.5,3.5,6.0
Cc1oc2cc3c(C(=O)OCCN(C)C)c(C)oc3cc2c1C(=O)OCCN(C)C,.,.,.,8.3
Cc1cccc(N2CCN(CC(=O)Nc3nccs3)CC2)c1C,1.1,4.9,38.7*,.
SMILES,PostGolgi ctrl,EphB4 antag,PostGolgi yeast,Candida biofilm
CCn1c(Cc2cccc3ccccc23)nnc1SCC(=O)Nc1nccs1,.,1.8,.,2.5
N#Cc1nc(Cc2cccc3ccccc23)oc1N1CCCCC1,36.1*,-3.9,-2.8,1.5
CC1(C)Cc2ccccc2-c2nnc(SCC(=O)Nc3nc4ccccc4s3)n21,7.0,17.8*,6.5,0.4
Cc1ccc2cc(CCNC(=O)c3ccc(Br)o3)c(=O)[nH]c2c1,101.2*,4.9,21.4,10.4
O=C1C=C(c2ccccc2)OC(=O)C1C(=O)c1ccccc1 (stereo not drawn),.,2.7,.,0.8
COc1ccccc1NC(=O)N(Cc1ccco1)Cc1cc2cc(C)cc(C)c2[nH]c1=O,67.1*,7.2,-11.0,10.1
Cc1ccc2cc(CN(Cc3ccc4c(c3)OCO4)Cc3nnnn3Cc3ccco3)c(=O)[nH]c2c1,30.3*,-0.7,11.0,2.3
c1ccc(CSc2nnc(-c3ccco3)n2Cc2ccco2)cc1,22.6,-2.1,21.2,7.8
Cc1cc(NC(=O)CSc2c(C)[nH]c3ccccc23)no1,30.2*,.,-16.9,2.4
COCC(C)NCc1ccccc1C (stereo not drawn),9.6,1.8,9.6,5.8
CC(C)CCN(C(=O)CNC(=O)c1ccco1)C(C(=O)NC1CCCCC1)c1ccco1 (stereo not drawn),15.9,-15.0,12.5,4.8
